In publication PMC12136788:
Numbering of substitutions follows the chain as printed. Whole data set: some 5,800 sequences, median “enrichment r” near 0.54, cut for the highest 2% near 16. Many of the other results were omitted from the sample, so the highest values are more common in it than they were.

B1: chr8:100287602:100287712:-|CDS|ENSG00000034677|unk|FALSE|unique (ssRNA)
RNA: GGGAGUUCUACAGUCCGACGAUCUGUGUGGAUUGCUUACGACAAUAUUUAAGGAUAGAAAUCUCUGAAAGCAGAGUUAAUAUUAGUUGCCCAGAAUGUACUGAACGGUUUAAUCCCCAUGAUAUUCGCUUGAUAUUAAGUGAUCAACAGAGGAUUGAGCAUCA
B2: chr2:167954955:167954998:-|3pUTR|ENSG00000198648|msi1_unk|FALSE|overlapping (ssRNA)
RNA: GGGAGUUCUACAGUCCGACGAUCGUUGUAUUUAGAAAUUAAUAUACUUAUAAAAUUAAGAUUUAUUAGCCAAACUUGAAUUCUAGUUUUAAAACUGACUGUGAAUUUUAUUUUUCAUAUAUUUAUGCAUUACACACCUUAGCUCAACAGAGGAUUGAGCAUCA
B3: chr8:100287602:100287712:-|CDS|ENSG00000034677|unk|total|mutant (ssRNA)
RNA: B1 RNA with U55C, A56C, U83C, A84C
B4: chr12:104760787:104760888:+|3pUTR|ENSG00000171310|unk|FALSE|unique (ssRNA)
RNA: GGGAGUUCUACAGUCCGACGAUCUUCUUUUCUAAUGGCAUUGAAACUUUAAAAAAAAUGGAUUCAACUGUUUUUGCAGAAUGUAGAAAGUAUUCUGUGUCCUUGGUUAAAGAAAUCCACUUGUGAAGUGUGCCUGGAAAAUGACAACAGAGGAUUGAGCAUCA
B5: chr12:98549999:98550103:+|3pUTR|ENSG00000120802|unk|total|mutant (ssRNA)
RNA: GGGAGUUCUACAGUCCGACGAUCUGUUUCCCAUACUGUUUUCAGCCUUUUGUUUAUAAUCCGAAAUUGUGAGAAGCUUCAUUCCGUGUUUAAAAAUGUGGGGAGAUAAAUCAGACUUAACAUGUAUGUAAGAUCAAUUCACUUCAACAGAGGAUUGAGCAUCA
B6: chr1:150220393:150220494:-|3pUTR|ENSG00000143401|msi1_unk|FALSE|overlapping (ssRNA)
RNA: GGGAGUUCUACAGUCCGACGAUCAUUGUAUGUAGAGAAAAAUUUUCAUUGACUCCCAUUGUGGAAUUCCCUAGCAAUUUAUUUAGACUUAAUUUUUUAAAUUCAAGCUUACUGUAUUAGUCAUUUUUAGCCCAUAAUUAAAACCAACAGAGGAUUGAGCAUCA
B7: chr12:98549999:98550103:+|3pUTR|ENSG00000120802|unk|FALSE|unique (ssRNA)
RNA: B5 RNA with C60U, C61A, C83U, C84A
B8: chr12:104760787:104760888:+|3pUTR|ENSG00000171310|unk|total|mutant (ssRNA)
RNA: B4 RNA with U83C, A84C
B9: chr12:909583:909684:+|3pUTR|ENSG00000060237|unk|FALSE|bound_elsewhere (ssRNA)
RNA: GGGAGUUCUACAGUCCGACGAUCUAGCUCUGUCCUUUACUUAUUGAGACACUUUAACUUUUUCCUUUGUAUUUCCAUUGUAUUAGAUAAAUAAAUGUGAAUGUAAAAUUGUAUAAAUUACUGUACUUGAAUACUUCUGUUUCCCAACAGAGGAUUGAGCAUCA
B10: ENSG00000064393:stop:overlap|stop_codon|ENSG00000064393|stop_codon|NA|stop_codon (ssRNA)
RNA: GGGAGUUCUACAGUCCGACGAUCUCUCCCUGGAGAGUGGUUUUCCUGCUUUUCUGCUGCUAGAAAUGUUGCUGUAUGGGAGCUAGUACAAUAGAAAGUGCCCAGUGACUGCAGGCGACCCUUACCGAGGAUUUUAUUCAAGUACAACAGAGGAUUGAGCAUCA
B11: chr1:150220393:150220494:-|3pUTR|ENSG00000143401|msi1_unk|total|mutant (ssRNA)
RNA: B6 RNA with U32C, A33C, U71C, A72C, U83C, A84C, U117C, A118C, U127C, A128C
B12: ENSG00000198856:stop:overlap|stop_codon|ENSG00000198856|stop_codon|NA|stop_codon (ssRNA)
RNA: GGGAGUUCUACAGUCCGACGAUCUGAGUUUUUUCAUGGCUAGAGUAUUCAUGAGAAUGAAACUGCCGGGCUAUCUGAUGGGUUAGAGUGCCUUUGAGAAGAAAUCAGUGGAUACUGGAUUUGCUCCUGUCAAUGAAGUUUUAACAACAGAGGAUUGAGCAUCA
B13: ENSG00000087460:stop:overlap|stop_codon|ENSG00000087460|stop_codon|NA|stop_codon (ssRNA)
RNA: GGGAGUUCUACAGUCCGACGAUCGAGGCGCCUUCGGCUCGGGCCAUGGCGCCCGGCGCCGGGGGCGCGAGGAGCGGCUCAUCUAGUCAGACCCCCCACCCCGCCACCGCCACCAGACACCACCAUCGCUGUGUAGUGUGCUGGCAACAGAGGAUUGAGCAUCA
B14: chr1:45693489:45693605:+|CDS|ENSG00000159596|unk|FALSE|unique (ssRNA)
RNA: GGGAGUUCUACAGUCCGACGAUCAAUCCCCUUCGUUGCUCCACCACUGGUCAUGCUGAUGACAAAAACUUAUAUUCCCAUAUUAGCUUUUACUCAGAUGGCUUAUGGAGCCAGUUUCCUAUCUUUCUUGGGUGGGAUCAGAUGCAACAGAGGAUUGAGCAUCA

target: MSI1 full-length (mouse, UniProt Q61474 1-362); test: nsRBNS (natural sequence RNA bind-n-seq); RBNS binding buffer (assumed for nsRBNS): 25 mM Tris pH 7.5, 150 mM KCl, 3 mM MgCl2, 0.01% Triton X-100, 500 ug/ml BSA, 20 U/ml SUPERase-In, 4 C; UNK is unkempt and MSI1 is Musashi-1; names of the RNAs are library labels; protein concentration not given here; high values mean tight binding
Sequence (Q61474 whole entry): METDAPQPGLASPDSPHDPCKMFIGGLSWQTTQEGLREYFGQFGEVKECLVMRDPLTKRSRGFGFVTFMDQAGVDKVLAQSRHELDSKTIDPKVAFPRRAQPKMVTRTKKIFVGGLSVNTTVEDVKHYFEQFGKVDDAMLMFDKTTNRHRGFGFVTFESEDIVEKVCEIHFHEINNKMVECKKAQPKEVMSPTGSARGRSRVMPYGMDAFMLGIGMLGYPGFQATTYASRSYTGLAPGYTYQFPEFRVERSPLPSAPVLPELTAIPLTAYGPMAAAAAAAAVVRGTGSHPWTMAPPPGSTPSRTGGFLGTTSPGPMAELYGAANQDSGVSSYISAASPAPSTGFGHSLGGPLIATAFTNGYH

| Binder | binding signal [enrichment R] |
| --- | --- |
| B1 | 22.4 |
| B2 | 9.9 |
| B3 | 0.307 |
| B4 | 0.433 |
| B5 | 0.426 |
| B6 | 61.8 |
| B7 | 27.3 |
| B8 | 0.231 |
| B9 | 13.1 |
| B10 | 0.605 |
| B11 | 2.27 |
| B12 | 16.4 |
| B13 | 0.204 |
| B14 | 0.499 |
